Measurements taken from ChEMBL document CHEMBL3988442, “University of Dundee, Small-Polar-MMV Screening Library” (2021).
Hit rate of the full screen: of about 48,000 compounds, about 13,000 (27%) showed an effect of 50% or more. The list shows a part of the results.

tested on: Wolbachia pipientis; test: Anti-Wolbachia Cell-Based Screen; assay type: functional; parameters: scale not given: in the data most compounds retested in dose-response had high values; details: 5 µM

SMILES	Percent Effect [%]
Cc1ccnc(OCC(=O)N2CCCC2)n1	98.39
CCNc1ncc(C(=O)N(C)Cc2nc3ccccc3n2C)cn1	-2.006
CN(C)Cc1nnc(C(=O)N(C)Cc2ccc(C(F)(F)F)cc2)o1	-9.605
CCc1nnc(CNc2ccc(CC(=O)N3CCSCC3)cc2)o1	7.337
O=C(Nc1ccccc1F)N(CCO)CCOCC(F)(F)F	-14.38
Cc1nc(C)n(CC2CN(Cc3nc4ccccc4s3)CCO2)n1 (configuration not stated)	214.4
COc1ccnc(N2CCN(C(=O)Cc3ccsc3)CC2)n1	128.2
CCC(=O)N1CCCC(c2nc(-c3cccnn3)no2)C1 (configuration not stated)	-10.18
Cc1nccnc1N1CCC(Cc2ccccc2Cl)(C(=O)O)CC1	4.229
Cc1ccccc1N1CCCN(C(=O)CCCS(N)(=O)=O)CC1	-5.383
O=C(c1ccc(Cl)cc1)N1CCn2c(nn(-c3ccncc3)c2=O)C1	118.8
O[C@]12CC[C@H](CC1)N(Cc1ccc(F)cc1)C2CN1CCOCC1 (some centres not stated)	104
CC(C)Cc1cc(NC(=O)c2ccccc2F)n(C)n1	99.33
CCCn1cc(C(=O)NC2CCN(CC(=O)NC3CC3)CC2)c(C)n1	-20.41
O=c1[nH]c(NC2CCCC2)nc2nccc(-c3ccsc3)c12	-12.83
FC(F)(F)CCc1ncnn1-c1ccc2c(c1)OCO2	-6.748
O=C(CO)N1CCC(CCc2ccnc(Nc3cnccn3)c2)CC1	125.8
Cc1ccc(C(=O)NS(C)(=O)=O)cc1I	-7.571
COC(=O)c1cccc(S(=O)(=O)NC(=O)COC2CCCC2)c1	86.25
CSc1ccc(C(=O)C2CCCN(C(=O)CCCn3cncn3)C2)cc1 (configuration not stated)	89.8
CC(C)(CNC(=O)Nc1cccc(-c2nccs2)c1)C(N)=O	2.635
O=C1CC(CNc2cncc(Cl)n2)c2ccccc2N1 (configuration not stated)	-4.513

SMILES	Percent Effect [%]
CC(C)(C)OC(=O)NCCC(=O)NCC(O)c1cccc(F)c1 (configuration not stated)	-4.021
CSc1ncc(C(=O)N2CCC(O)(CN3CCOCC3)C(C)(C)C2)cn1 (configuration not stated)	-3.216
CC(=O)c1cccc(NC(=O)N2CCCCC2CN2CCCC2=O)c1 (configuration not stated)	-4.61
O=C(CC1CCCO1)NCc1ccc(Br)cc1F (configuration not stated)	3.91
CN1CC(c2n[nH]c(=O)n2-c2cccc(Cl)c2)CC1=O (configuration not stated)	-17.26
O=C(CCCNC(=O)Nc1ccc(F)cc1F)Nc1cn[nH]c1	-17.8
Cc1nc(NC(=O)OC(C)(C)C)sc1C#N	16.95
Cc1nn(C)c(C)c1-c1nccnc1CC1CCNCC1	110.6
CC(C)CSCCN1CCCN(S(C)(=O)=O)CC1	87.23
Cc1ccc(-c2nnc(NC(=O)c3ccn(C)c(=O)c3)[nH]2)s1	1.444
O=C1CCC2(CCCN(c3ncc(F)cn3)CC2)N1Cc1ccccc1 (configuration not stated)	-5.866
CCN1CC[C@]2(CN(Cc3nccs3)C[C@H]2c2ccccc2)C1=O.O=C(O)C(F)(F)F	-7.222
CC(C)n1ccnc1C1CCN(C(=O)c2ccccc2)CC1	1.199
CCCN1CCCn2nc(CNC(=O)CCOC)cc2C1	16.28
Cc1cnn(CC2CN(CC(=O)N(C)Cc3cccs3)CCO2)c1 (configuration not stated)	-3.9
CCOCCCC(=O)N1CCCC1c1nc(-c2ccccc2F)c[nH]1 (configuration not stated)	-5.002
O=C1CCC(C(=O)N2CCOC(Cc3ccccc3Cl)C2)=NN1 (configuration not stated)	-0.3624
Cc1ccccc1Oc1ncccc1CNS(C)(=O)=O	-1.022
COc1ccc(CC(=O)NCCCc2nnc3nc(C)cc(C)n23)cc1	140.8
Cc1nn(C)c(N(C)C)c1CNCc1nnc2n1CCCCC2.Cl	5.74
Cc1cccc(OCc2nnc(SCC3CCCN(C)C3)o2)c1 (configuration not stated)	17.13
Cc1nc2sccn2c1CNc1ccc(C(=O)O)cc1	3.655

SMILES	Percent Effect [%]
O=C(NCc1cccnc1)N1CCC2(CC(=O)N(c3ccsc3)C2)C1.O=C(O)C(F)(F)F (configuration not stated)	89.85
COC(=O)N1CCCC(NC(=O)NCc2csc(C)n2)C1 (configuration not stated)	-0.338
Cc1noc(C)c1CNC(=O)c1cn(CCC2CCCCN2)nn1 (configuration not stated)	-0.3777
CCC1=N[C@@]2(CC[C@@H]3CN(Cc4ccccc4C)C[C@@H]32)C(=O)N1C.O=C(O)C(F)(F)F	114.6
CC(C)C(=O)N(C)Cc1nc(N2CCCC2)ncc1-c1ccncc1.Cl	82.87
CNC(=O)CN1CCOCC2(CCCN(Cc3ccoc3)C2)C1 (configuration not stated)	84.78
Cc1ccccc1C(=O)N1C[C@@H]2CCN(c3cccnc3)C[C@@H]2C1.O=C(O)C(F)(F)F	9.875
COCCS(=O)(=O)NC(C)c1cccc(-n2cccn2)c1 (configuration not stated)	2.381
Cc1nc(CN2C(=O)CC[C@@H]3[C@H]2CCN3C(=O)c2ccccn2)cs1.O=C(O)C(F)(F)F	-0.4991
CCc1nc2n(n1)CCCC2NC(=O)Nc1ccc(SC)c(F)c1 (configuration not stated)	-17.88
Cc1ccc(NC(=O)C2CSCN2C(=O)c2cnn(C)c2)c(C)c1 (configuration not stated)	-7.721
O=C(O)C(F)(F)F.O=C(c1ccnnc1)N1CCN2C[C@H](Oc3cccc(F)c3)C[C@H]2C1	-26.48
Cc1cc(C2CCCN2C(=O)NCc2cccnc2N(C)C)on1 (configuration not stated)	-7.167
CC(C)(C)NC(=O)[C@@H]1Cc2ccccc2CN1Cc1cccs1	16.75
CN1CCCc2cc(CNC(=O)c3ccncc3)ccc21	7.884
COc1cc(CC(O)CC#N)c(OC)c2c1OCO2 (configuration not stated)	-11.73
CCOc1ccccc1-n1c(CNC)n[nH]c1=O	-1.505
Cc1oc(C(C)C)cc1C(=O)N1C[C@H]2CC[C@@H]1CN(c1ncccn1)C2	6.387
Cc1c[nH]nc1C1CCN(S(=O)(=O)N(C)C)CC1	-12.28
O=C(Nc1ccccn1)C1CCN(Cc2cc3c(cc2O)OCO3)CC1	98.75
CCC1=N[C@@]2(CC[C@@H]3CN(C(=O)NCc4ccccc4)C[C@@H]32)C(=O)N1	-15.34
Cc1nc(CN2CCCC(N(C)c3cnc4ccccc4n3)C2)no1 (configuration not stated)	-0.8744

SMILES	Percent Effect [%]
CN(C)CCO[C@@H]1CC[C@H]2[C@H]1OCCN2C(=O)c1ccc(F)cc1.O=C(O)C(F)(F)F	97.45
CN(C)C(=O)c1ccc2c(c1)N(C)C(CC(=O)NCc1ccno1)CO2 (configuration not stated)	-14.39
c1cnn(CCNCc2csc(-c3ccc4c(c3)OCO4)n2)c1	-13.49
CC(C)N(C)Cc1cc(=O)n2c(n1)CN(S(=O)(=O)C1CC1)CCC2.O=C(O)C(F)(F)F	109.3
CCN(CC)C(=O)Cn1cc(C(=O)NCCc2scnc2C)nn1	5.922
Cc1nc(CN2CCCC(N(C)CC(=O)Nc3cccnc3)C2)no1 (configuration not stated)	13.61
CN(Cc1cccnc1)C1CC2(CCN(C(=O)c3ccnnc3)CC2)C1	9.482
O=C(Nc1cnc(C2CC2)nc1)N1CCCC1	-9.25
COc1ccccc1CNC(C)c1cnc2cc(C)nn2c1C (configuration not stated)	-25.88
Cc1nc(CNC(=O)NCc2ccc(OCC3CC3)nc2)cs1	-6.746
CC(C)C(=O)NC1COC2(CCN(Cc3cccnc3)CC2)C1.O=C(O)C(F)(F)F.O=C(O)C(F)(F)F (configuration not stated)	-8.179
CCSCCC(C)N(C)C(=O)c1ccc2nncn2c1 (configuration not stated)	5.422
CCCc1c(C(=O)N2CCN(c3cnccn3)CC2)cnn1C	10.15
Cc1nc(CN(C)C(=O)CNC(=O)c2ccc(C#N)cc2)cs1	6.778
CC(C)c1n[nH]c(C2CN(Cc3ccno3)CCO2)n1 (configuration not stated)	2.718
Cc1nc(-c2cn(CCN)nn2)n(-c2ccc(C(F)(F)F)cc2)n1	-70.01
COc1ccncc1NCc1ccsc1	15.23
CCOCCCNC(=O)NCc1c(C)nn(C)c1C	102.2
Cc1cccc(NS(=O)(=O)c2cc(C(=O)O)oc2C)c1	-4.62
COCCN1CCC(c2ncc(C(=O)N3CCOCC3)c(C)n2)CC1	139.1
CC(Cc1ccco1)NC(=O)Nc1cnn(CC(N)=O)c1 (configuration not stated)	6.71
Cn1cc(CN2CCCN(C(=O)c3ccc4c(c3)COC4)CC2)cn1	-5.776

SMILES	Percent Effect [%]
Cc1[nH]ccc1C(=O)N(Cc1ccc(O)cc1)CC1CC1	16.53
CN(C)C(=O)c1n[nH]c2c1CN(Cc1ccccn1)CC2.O=C(O)C(F)(F)F	-21.72
Cc1ccc(OCC(=O)NC2(C#N)CCSCC2)cc1C	-7.391
Cn1cc(CN2CC[C@@H]3[C@H]2CCC(=O)N3c2ccccc2)cn1.O=C(O)C(F)(F)F	107.5
CCCN1CCC(Nc2nc(C)ns2)CC1	-28.04
CCN(CC)Cc1ccccc1NC(=O)N(C)Cc1ccc(OC)cc1	-34.67
Cc1ccc2c(c1)c(CNC(=O)C1CCCN(CC(N)=O)C1)nn2C (configuration not stated)	-18.62
COc1cc(C(=O)N(Cc2cnn(C)c2)C(C)C)ccc1C	113.7
CC(C)(C)n1ncc2c(=O)[nH]c(N3CCN(CC(F)F)CC3)nc21	4.311
Cc1nc(C(=O)NCc2ccccn2)cc(C2CCCN2)n1 (configuration not stated)	186.5
CN(C)c1ncccc1CNC(=O)NCc1ccc(Cl)s1	103.5
Cc1cccc(N2CCC(N3CCC4(CCCNC4=O)C3)CC2)c1C (configuration not stated)	11.3
Cc1ccoc1CNC(C)c1nnc2n1CCCC2 (configuration not stated)	-17.53
Cc1ccc(N2N=C(C(=O)O)S(=O)(=O)c3cccnc32)cc1	88.09
Cc1oc(-c2ccco2)nc1CC(=O)NCC(C)(C)N(C)C	-56.87
Cc1ccc(N2CCCC(NCC(=O)NC(C3CC3)C3CC3)C2)nn1 (configuration not stated)	84.95
CN(C)CCCN(Cc1cnn(C)c1)Cc1ccco1.O=C(O)CC(O)(CC(=O)O)C(=O)O	115.2
NC(=O)N1C[C@H](NC(=O)c2cscn2)[C@@H]2OCCC[C@@H]21	101.9
Cc1ncsc1CCC(=O)N1CCCC[C@H](N(C)C)C1	4.231
